According to ChEMBL document CHEMBL1201862, “PubChem BioAssay data set” (2004):
In all, about 400,000 compounds went through this assay and about 2,100 (0.53%) were called active. About 14% were inconclusive and are not listed. How the calls were made is not given here. For the sample, actives were picked, then their nearest neighbours and some compounds at random.

What follows are compounds tested against Ataxin-2 (Homo sapiens) (UniProt Q99700) (assay: qHTS for Inhibitors of ATXN expression.).
Assay type: functional

Ataxin-2 (Homo sapiens), sequence (Q99700 whole entry): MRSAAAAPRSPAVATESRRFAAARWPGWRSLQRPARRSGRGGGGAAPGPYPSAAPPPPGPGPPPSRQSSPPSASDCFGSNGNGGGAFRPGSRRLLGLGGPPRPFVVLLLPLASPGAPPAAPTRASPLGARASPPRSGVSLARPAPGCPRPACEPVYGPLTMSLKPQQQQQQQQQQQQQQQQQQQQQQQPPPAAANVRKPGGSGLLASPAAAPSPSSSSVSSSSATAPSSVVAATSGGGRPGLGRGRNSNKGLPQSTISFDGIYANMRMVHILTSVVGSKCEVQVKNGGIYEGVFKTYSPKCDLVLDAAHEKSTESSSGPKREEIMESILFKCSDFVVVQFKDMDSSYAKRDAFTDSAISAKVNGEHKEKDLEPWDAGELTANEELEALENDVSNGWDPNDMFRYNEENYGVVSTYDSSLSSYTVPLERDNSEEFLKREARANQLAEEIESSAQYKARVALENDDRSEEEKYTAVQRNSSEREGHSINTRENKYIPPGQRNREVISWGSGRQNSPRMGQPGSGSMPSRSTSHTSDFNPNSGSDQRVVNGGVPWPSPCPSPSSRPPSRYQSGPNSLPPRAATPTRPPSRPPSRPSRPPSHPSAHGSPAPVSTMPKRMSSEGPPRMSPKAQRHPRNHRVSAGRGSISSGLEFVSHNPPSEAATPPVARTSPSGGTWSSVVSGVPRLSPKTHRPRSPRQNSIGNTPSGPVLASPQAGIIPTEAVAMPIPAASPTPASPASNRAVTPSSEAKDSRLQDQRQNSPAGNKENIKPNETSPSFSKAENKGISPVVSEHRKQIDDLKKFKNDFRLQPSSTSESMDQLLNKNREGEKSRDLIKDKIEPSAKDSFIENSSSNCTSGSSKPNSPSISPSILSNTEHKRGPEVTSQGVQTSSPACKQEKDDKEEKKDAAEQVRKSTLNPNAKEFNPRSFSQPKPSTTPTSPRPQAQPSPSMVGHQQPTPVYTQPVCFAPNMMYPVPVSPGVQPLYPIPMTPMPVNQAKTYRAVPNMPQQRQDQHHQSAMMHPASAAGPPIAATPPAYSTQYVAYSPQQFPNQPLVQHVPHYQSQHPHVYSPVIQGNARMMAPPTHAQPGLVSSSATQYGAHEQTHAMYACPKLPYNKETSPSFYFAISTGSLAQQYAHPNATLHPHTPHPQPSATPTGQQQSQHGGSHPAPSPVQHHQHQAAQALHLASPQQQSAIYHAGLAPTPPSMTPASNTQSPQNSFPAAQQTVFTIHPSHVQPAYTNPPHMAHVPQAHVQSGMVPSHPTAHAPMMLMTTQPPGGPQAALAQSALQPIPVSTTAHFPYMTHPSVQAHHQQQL

Structure (SMILES)	Potency
O=C1/C(=C/Nn2cnnc2)c2ccccc2C(=O)N1c1ccccc1	inactive
COc1cccc(-c2ccc3c(N)c(C(=O)NCc4ccc(Cl)cc4)sc3n2)c1	inactive
CCc1c(C)c2cc3c(c(C)c2oc1=O)OCN(CCc1ccc(OC)c(OC)c1)C3	inactive
N#C/C(=C(/O)CCCl)c1ccccn1	inactive
CCOc1ccccc1CNS(=O)(=O)c1c[nH]cn1	inactive
S=C(Nc1ccc(Cl)c(Cl)c1)NC1CCN(Cc2ccccc2)CC1	28.2 µM (active)
CCc1nc(Nc2cccc(OC)c2)c2oc3ccccc3c2n1	inactive
CC(=O)c1c(C)oc2ccc(N(C(C)=O)S(=O)(=O)c3ccc(Cl)c([N+](=O)[O-])c3)cc12	31.6 µM (active)
Cc1ccc(S(=O)(=O)NN=C2CCc3ccccc32)cc1	inactive
Cc1ccc(S(=O)(=O)N(C)C)cc1-n1c(SCC(=O)N(C)C)nc2ccccc2c1=O	inactive
CC(C)CC(NC(=O)OCc1ccccc1)C(=O)NC(Cc1ccccc1)C(=O)CCl (stereo not drawn)	9.47 µM (active)
COc1ccc2noc3c2c1C(=O)c1ccccc1-3	39.8 µM (active)
O=C1[C@H](Oc2ccccc2)[C@@H](c2ccccc2)N1c1ccncc1	28.2 µM (active)
CCN(Cc1ccccc1)C(=O)CSc1ccccc1C(=O)O	inactive
CC1C(=O)N(Cc2cn(CCC3OCCO3)nn2)CCS(=O)(=O)N1Cc1ccc(-c2ccc(Cl)c(Cl)c2)cc1 (stereo not drawn)	31.6 µM (active)
CCOC(=O)N1CCN(S(=O)(=O)N2CCCC(C(=O)NCCc3ccc(Cl)cc3)C2)CC1 (stereo not drawn)	inactive
COc1ccc(-c2cc(C(F)(F)F)c3c(N)c(C(=O)NCCSC)sc3n2)cc1	inactive
COc1ccc(C2C=C(c3ccccc3)Nc3nc(NC(C)=O)nn32)cc1 (stereo not drawn)	inactive
CC(C)c1c(C(=O)N/N=C/c2ccco2)nnn1-c1nonc1N	inactive
O=C(NC1=NCCS1)c1ccc(Cl)c(S(=O)(=O)N2CCOCC2)c1	inactive
C=CCC[C@@H](Cc1ccc(F)cc1)C(=O)OC[C@@H](Cc1c[nH]c2ccccc12)NC(=O)[C@H](CC=C)CC(=O)N(CCO)Cc1ccccc1	22.4 µM (active)

Structure (SMILES)	Potency
Nc1ccc2c3[nH]c4cc(N)ccc4cc-3nc2c1	inactive
O=C(NCCO)c1cc2cc(Cl)cc(Cl)c2oc1=O	inactive
COc1cc(CNCCc2c[nH]c3ccccc23)ccc1OCc1ccc(F)cc1	35.5 µM (active)
CCOC(=O)C(C(=O)c1ccccc1)C(c1ccccc1)c1nccc2ccccc12 (stereo not drawn)	inactive
Cc1c(Cl)cccc1NS(=O)(=O)c1cccc2nsnc12	inactive
O=C(Cn1cnc2ccccc21)N1CCN(S(=O)(=O)c2ccccc2)CC1	inactive
Clc1cccc(CSc2ccc(-c3ccco3)nn2)c1	inactive
COc1cc(-c2cnc3c(NC(C)=O)cc(-c4ccc(N5CCN(C)CC5)cc4)cn23)cc(OC)c1OC	39.8 µM (active)
c1ccc(N2CC3CCc4ccccc4C3=N2)cc1 (stereo not drawn)	inactive
O=C(O)c1cccc(-n2cccc2/C=C2/NC(=O)N(c3ccc(Cl)cc3)C2=O)c1	inactive
Sc1nnc(-c2ccccc2)n1/N=C/c1cccc(Cl)c1	inactive
CCOc1cc(/C=C2\COc3ccccc3C2=O)cc(Br)c1OCC(=O)N(C)C	28.2 µM (active)
O=C(CCc1ccccc1)NCC1(c2ccccc2)CCCC1	inactive
Nc1cccc2c1C(=O)N(c1ccccc1)C2=O	inactive
COC(=O)C(C)N=C(S)N1CCN(c2c(F)cc3c(=O)c(C(=O)O)cn(C4CC4)c3c2OC)CC1C (stereo not drawn)	inactive
O=C1[C@@H](c2ccccc2)[C@@H](c2ccccc2)N1c1cccnc1	25.1 µM (active)
Cn1c(O)c(/C=N/NC(=O)c2cc3ccccc3cc2O)c2ccccc21	inactive
CCc1ccc(-c2cn3nc(C)c(C)nc3n2)cc1	inactive
CCc1cc2c(COC(=O)CCNS(=O)(=O)c3cccc(C(F)(F)F)c3)cc(=O)oc2cc1O	inactive
OC(COc1ccc(Cl)cc1)CSc1ccccn1 (stereo not drawn)	inactive
OCCCNCc1ccc(-c2ccccc2)cc1	inactive

Structure (SMILES)	Potency
O=C1S/C(=C\c2ccc(O)c([N+](=O)[O-])c2)C(=O)N1c1ccccc1Cl	33.6 µM (active)
CCOc1ccc(C(=O)NCC(c2ccc(Cl)cc2)N2CCCCC2)cc1 (stereo not drawn)	14.1 µM (active)
O=C(NCc1ccccc1)c1cccc2c1C(=O)c1ccc(/C=C/c3ccccc3)cc1S2(=O)=O	inactive
O=C(N/N=C/c1cc([N+](=O)[O-])ccc1O)c1ccc2c(c1)OCCO2	50.1 µM (active)
OCc1ccc(N=Nc2ccccc2)cc1	inactive
CC(C)Cn1nc(NC(=O)c2cccs2)c2cc3ccccc3nc21	inactive
O=CNc1ccc2c3c(cccc13)-c1ccccc1-2	inactive
CCc1cc2c(-c3ccccc3)cc(=O)oc2cc1OC(=O)c1cccs1	inactive
Cn1c(C(=O)N2CCc3ccccc3C2)cc2c(=O)n3ccccc3nc21	inactive
C=CCc1cc(Cl)ccc1OCCCNC(C)C	inactive
Cc1nn(CC(=O)NCCCN2CCCCC2)c(=O)c2cccn12	inactive
CCCCc1c(-c2ccc(F)cc2)ncn1CCc1ccccc1OC	31.6 µM (active)
CC(C)CN(C(=O)CN1CCCCCC1)c1c(N)n(CC(C)C)c(=O)[nH]c1=O	inactive
CCN(CC)CCn1c(=N)n(CC(=O)c2ccc(Br)s2)c2ccccc21	inactive
COCCNC(=O)c1c(N)n(/N=C/c2cccs2)c2nc3ccccc3nc12	inactive
COc1ccc(-c2nc(NC(=O)c3ccc(OCC(=O)N4CCOCC4)c(OC)c3)sc2C)cc1	15.8 µM (active)
Cc1cccc(/N=c2\oc3cc(O)ccc3cc2C(N)=O)c1	inactive
c1ccc(CNc2ncnc3sc4c(c23)CCCC4)nc1	inactive
Cc1cccc(NC(c2ccccc2C)c2ccc3ccc(C)nc3c2O)n1 (stereo not drawn)	inactive
CCOC(=O)c1ccc(-c2ccc(/C=C(\C#N)C(=O)NCC3CCCO3)o2)cc1 (stereo not drawn)	inactive
O=C(NCC1CCCCC1)c1ccc(Cl)c(S(=O)(=O)N2CCOCC2)c1	inactive
